Measured values as given in PubChem BioAssay (NCATS).
Inconclusive results are not listed. Where a call stands in place of a potency, no number is given. Active and inactive are the calls of the source. The call rests on the fitted dose curve; in most records, active means well fitted inhibition curve with a large enough effect; inconclusive means small, poorly fitted or top-dose-only effect; inactive means flat fitted curve, though single readings scatter.

Biological target: Calcium and integrin-binding protein 1 (Homo sapiens) (UniProt Q99828)
Sequence (Q99828 whole entry, looked up): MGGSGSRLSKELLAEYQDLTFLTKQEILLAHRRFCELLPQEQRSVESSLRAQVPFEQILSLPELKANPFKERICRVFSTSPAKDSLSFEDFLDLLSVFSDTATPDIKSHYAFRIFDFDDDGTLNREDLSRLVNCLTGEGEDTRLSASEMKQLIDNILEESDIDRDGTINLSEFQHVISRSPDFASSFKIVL
Assay: Primary qHTS for Identification of Calcium Integrin Binding Protein 1 (CIB1) Competitor (AID 1508620);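 further: GST tagged CIB1 binding a fluorescein labelled alphaIIb integrin peptide tracer; top concentration of the series differs between compounds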
Summary of the method: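 CIB1-GST (1 uM final) and compound incubated 15 min at room temperature before adding FITC-alphaIIb peptide tracer (100 nM final). Competition for binding read by fluorescence polarization (ex 480, em 540) after another 15 min at room temperature.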

Row | Structure (SMILES) | Potency
1 | CC1CCC/C=C/C(=O)c2c(O)cc(O)cc2CC(=O)O1 (stereo not drawn) | inactive
2 | COC1C(OC(=O)/C=C/C=C/C=C/C=C/C(=O)O)CCC2(CO2)C1C1(C)OC1CC=C(C)C (stereo not drawn) | inactive
3 | COC(=O)Nc1cc(Nc2cc(NC3CC3)c3ncc(C#N)n3n2)c(Cl)c(N2CCN(C)CC2)c1 | inactive
4 | O=C(NCCCc1ccccc1)c1cccc(-c2cc(O)c3ncccc3c2)c1 | inactive
5 | O=C(O)CCc1nccc2c1[nH]c1ccccc12 | inactive
6 | CC(C)(O)/C=C/C(=O)[C@](C)(O)[C@H]1[C@H](O)C[C@@]2(C)[C@@H]3CC=C4[C@@H](C[C@H](O[C@@H]5O[C@H](CO)[C@@H](O)[C@H](O)[C@H]5O)C(=O)C4(C)C)[C@]3(C)C(=O)C[C@]12C | inactive
7 | C=C1C(=O)OC2/C=C(\C)CC/C=C(\C=O)C(OC)C(OC(=O)C(C)CC)C12 (stereo not drawn) | inactive
8 | N#Cc1ccc(-c2ccc(S(=O)(=O)Nc3cccc(N)n3)cc2)cc1 | inactive
9 | Cc1ccc(-c2ncccn2)c(C(=O)N2C[C@H](COc3ccc(F)cn3)CC[C@H]2C)c1 | inactive
10 | CCN1CCN(Cc2ccc(NC(=O)c3ccc(C)c(Oc4ncnc5[nH]c(C)cc45)c3)cc2C(F)(F)F)CC1 | inactive
11 | CC1(C=O)CCCC2(C)C1CCC13CC(CO)C(CCC12)C3 (stereo not drawn) | inactive
12 | CO[C@H]1[C@@H](O)[C@H](O[C@H]2CC[C@@]3(C)C(CCC4C3CC[C@]35COC6(COC(=O)C6)C3CCC45O)C2)O[C@@H](C)[C@@H]1OC1OC(CO)C(OC2OC(CO)C(O)C(O)C2O)C(O)C1O (stereo partly drawn) | inactive
13 | C=C1/C(=C/C=C2\CCC[C@@]3(C)C2CCC3[C@H](C)/C=C/[C@@H](O)C2CC2)C[C@@H](O)C[C@@H]1O (stereo partly drawn) | inactive
